The campaign covered roughly 1,300 compounds. About 330 (25%) were called active. How the calls were made is not given here. A selection follows. Where a call stands in place of a potency, no number is given. Potency and affinity values are given separately.
Assay: MALME3 melanoma cell viability loss, dose response, orthogonal assay for MITF inhibitor project, CellTiter-Glo, cherry-picked (AID 493191)
Conditions: CellTiter-Glo luminescence, 24 h; series mostly up to 35 µM

| Compound | outcome |
| --- | --- |
| O=C(Nc1ccccc1F)c1ccc2c(c1)OCO2 | inactive |
| COc1cccc(-c2nnc3n2N=C(C(C)(C)C)CS3)c1 | inactive |
| Cc1ccc(C2=NN(C(=O)CCl)C(c3cccs3)C2)o1 (stereo unspecified) | inactive |
| C=C1C(=O)C=C[C@]2(C)C[C@@H]3OC(=O)[C@](C)(O)[C@H]3C[C@@H]12 | inactive |
| CNc1oc(/C=C/c2cccc(OC)c2)nc1C#N | inactive |
| CCCN1C(=O)c2ccc(C(=O)Nc3cc(C)ccc3O)cc2C1=O | inactive |
| NNC(=O)c1cc2ccccc2cc1O | inactive |
| Cn1c(=O)c([N+](=O)[O-])c(-n2ccnc2)c2ccccc21 | inactive |
| CCn1c(=O)c(C(=O)NCc2ccccc2Cl)c(O)c2ccccc21 | inactive |
| COc1cc([N+](=O)[O-])cc(/C=N/NC(=O)c2ccc(NC(=O)c3ccc(C)cc3)cc2)c1O | inactive |
| CCOc1cc(NC(=O)CCl)c(OCC)cc1NC(=O)CCl | inactive |
| O=C(O)c1cccc(NC(=S)N/N=C/c2ccccn2)c1 | inactive |
| O=C(NC1CCCCC1)C(c1cccnc1)N(C(=O)CCl)c1ccc(F)cc1 (stereo unspecified) | inactive |
| COc1cc2c(cc1OC)C(C)N(S(=O)(=O)c1cnc(Cl)c(Cl)c1)CC2 (stereo unspecified) | inactive |
| COc1cc(CN2CCC(C(N)=O)CC2)ccc1OCc1ccccc1 | inactive |
| Cc1cc(C)c(C#N)c(SCc2nnc(-c3ccccc3)o2)n1 | inactive |
| O=C(NC1CCCCC1)c1cc2cc(Br)ccc2o1 | inactive |
| COc1cc2c(c(OC)c1OC)-c1ccc(OC)c(=O)cc1C(NC(C)=O)CC2 (stereo unspecified) | inactive |
| O=C(C[n+]1cc(-c2ccc(F)cc2)n2c1CCC2)c1cccs1 | inactive |
| Cc1nc(SCC(=O)Nc2ccc(CN3CCCC3)cc2)c2c(C)c(C)sc2n1 | inactive |
| Cc1cccc(OCC(=O)Nc2cccc(O)c2)c1 | inactive |
| O=C(CCl)Nc1ccc(Sc2ccc(NC(=O)CCl)cc2)cc1 | inactive |
| O=C(CCl)Nc1ccc(-c2ccccc2)cc1 | inactive |
| Cc1ccc2cc(NC(=O)Cc3ccccc3)ccc2n1 | inactive |

| Compound | outcome |
| --- | --- |
| COc1cccc(NC(=O)c2cc3ccccc3cc2OC)c1 | inactive |
| COc1ccc(-c2cc(-c3ccc(OC)c(OC)c3)n[nH]2)c(O)c1 | inactive |
| CCCOC(=O)c1ccc(NC(=O)C2CCCO2)cc1 (stereo unspecified) | inactive |
| CC1=NC(=O)C(N=Nc2cccc(C(=O)O)c2)N1c1ccccc1 (stereo unspecified) | inactive |
| Cc1ccc(-c2c[n+](Cc3ccc(Cl)c(Cl)c3)c3n2CCC3)cc1 | inactive |
| Cc1oc(=O)c(NC(=O)c2ccccc2)cc1C(=O)c1ccccc1 | inactive |
| Cc1cc(C)c2c(N)c(C(=O)N/N=C/c3ccccc3)sc2n1 | inactive |
| Cc1cc(C)c2nc3nc(C)cc(C)c3c(N)c2c1 | inactive |
| Cn1nnnc1Sc1ncnc2scc(-c3ccsc3)c12 | inactive |
| Cn1nnnc1Sc1ncnc2scc(-c3ccc(F)cc3)c12 | inactive |
| O=C(O)c1ccc(N/N=C/c2ccc(OC(=O)c3cccc(Cl)c3)cc2)cc1 | inactive |
| COc1ccccc1N1CCN(/N=C/c2cccc(Cl)c2)CC1 | inactive |
| CC(Oc1ccccc1)C(=O)Nc1nc(-c2ccccn2)cs1 (stereo unspecified) | inactive |
| O=C(Nc1nc(-c2ccccn2)cs1)c1ccccc1-n1cnnn1 | inactive |
| COc1ccc(C(=O)/C=C/Nc2ccccn2)cc1 | inactive |
| Cc1nc2ccc(NC(=O)c3ccco3)cc2nc1C | inactive |
| Cc1cc(C(=O)Nc2cccc(C(=O)O)c2)oc1C | inactive |
| Cc1cccc(NC(=O)c2ccc([N+](=O)[O-])o2)c1C | inactive |
| O=C(Nc1ccc2nn(-c3ccccc3)nc2c1)c1ccco1 | inactive |
| COc1ccc(C(=O)Nc2ccc3c(c2)OCCO3)cc1Br | inactive |
| CC(C)[C@H](NC(=O)OC(C)(C)C)c1nnc(S(=O)(=O)Cc2c(F)cccc2Cl)o1 | inactive |
| CCOc1ccc(C(=O)N2CCc3ccccc32)cc1 | inactive |
| N#C/C(=C\c1cccs1)C(=O)NCC1CCCO1 (stereo unspecified) | inactive |
| Cc1ccc2oc(=O)n(CCCOc3ccccc3)c2c1 | inactive |

| Compound | outcome |
| --- | --- |
| CN1CCN(CCCOc2ccc(-c3ccccc3)cc2)CC1 | inactive |
| CN(C)Cc1c(O)ccc2c1O/C(=C\C=C\c1ccccc1)C2=O | inactive |
| Cc1ccccc1OCc1nc2c3cnn(C)c3ncn2n1 | inactive |
| CC(=O)NC1=C(N(C)C2CCS(=O)(=O)C2)C(=O)c2ccccc2C1=O (stereo unspecified) | inactive |
| CCCCC1C(=O)N(c2ccccc2)N(c2ccc(O)cc2)C1=O (stereo unspecified) | inactive |
| O=C(COc1ccc2c(c1)CCC2)N1CCc2ccccc21 | inactive |
| O=C(Nc1ccccc1)NN(C(=O)CCl)c1ccccc1 | inactive |
| O=C(CCl)N(c1ccccc1)C1CCS(=O)(=O)C1 (stereo unspecified) | inactive |
| CN(C)c1ccc(/C=N/N2CCN(c3ccccn3)CC2)cc1 | inactive |
| Cc1ccc(NC(=O)C2CCN(S(=O)(=O)c3c(C)noc3/C=C/c3ccco3)CC2)nc1 | inactive |
| CCN=c1scc(-c2ccco2)n1/N=C/c1ccc(O)cc1 | inactive |
| Cc1ccc(S(=O)(=O)Nc2cccc3cccnc23)cc1 | inactive |
| NC(=O)C1CCN(C2=C(NS(=O)(=O)c3ccc(Br)cc3)C(=O)c3ccccc3C2=O)CC1 | inactive |
| Cc1ccc(C(CNS(=O)(=O)c2ccc(Br)cc2)N2CCN(C)CC2)cc1 (stereo unspecified) | inactive |
| O=C(/C=C/c1ccc2c(c1)OCCO2)c1ccccc1 | inactive |
| O=C(NC1=NCCS1)c1ccc(Cl)c(Cl)c1 | inactive |
| CC(C)c1ccc(C(=O)Nc2cccnc2)cc1 | inactive |
| O=C(NCc1ccccc1)NC1(C(=O)Nc2ccc3c(c2)OCCO3)CCCCC1 | inactive |
| COc1ccc(-n2cc(-c3ccc(C)cc3)[n+]3c2SCC3)cc1 | inactive |
| COc1cc(SC)ccc1C(=O)Nc1nc(C)cs1 | inactive |
| O=C(CSc1nc2ccccc2[nH]1)c1ccc2c(c1)OCO2 | inactive |
| O=C(Nc1ccc(Br)cc1)c1ccc2c(c1)OCO2 | inactive |
| Cc1cccc(NC(=O)c2cnn(-c3ccccc3)c2C)c1C | inactive |
| CCc1nc2oc3ccc(C)cc3c(=O)c2cc1C(=O)OC | inactive |

| Compound | outcome |
| --- | --- |
| O=C(N/N=C/C(Cl)=C\c1ccccc1)c1cccs1 | inactive |
| O=C(NCc1ccco1)c1nc2c(nnn2Cc2ccccc2Cl)c(=O)[nH]1 | inactive |
| CCOc1ccc(N=C(C)C2=C(O)c3ccccc3C2=O)cc1 | inactive |
| Nc1nnc(/C=C/c2ccccc2Cl)s1 | inactive |
| O=C(NCC1CCCO1)c1cc(-c2ccc(Cl)cc2Cl)on1 (stereo unspecified) | inactive |
| CS/C(N)=N/N=C/c1ccc2c(c1)OCO2 | inactive |
| CN(C)c1nc(-c2ccccn2)nnc1-c1ccccc1 | inactive |
| O=C(/C=C/c1ccc(Cl)c([N+](=O)[O-])c1)c1ccc(O)cc1 | inactive |
| O=C(c1ccc(S(=O)(=O)Cc2ccccc2Cl)c([N+](=O)[O-])c1)N1CCN(c2ccccn2)CC1 | inactive |
| COc1ccc(/C=C2\SC(=S)N(CCCC(=O)NNC(=O)c3ccccc3O)C2=O)cc1 | inactive |
| N#C/C(=C(/O)CCl)c1nc2ccccc2[nH]1 | inactive |
| COc1ccc(O)c(/C=N/NC(=O)c2ccc(CSc3nc(C)cc(C)n3)cc2)c1 | inactive |
| COc1nc(NC2CCCCC2)nc(NC(C)(C)C)n1 | inactive |
| O=C(CCCc1ccccc1)Nc1cccc(C(=O)O)c1 | inactive |
| CCOC(=O)c1[nH]cnc1N=Nc1c(O)ccc2ccccc12 | inactive |
| O=C1N=C(N2CCOCC2)S/C1=C\C=C/c1ccccc1 | inactive |
| Cc1nc(-c2ccccn2)sc1C(=O)Nc1ccc(F)cc1F | inactive |
| O=C(O)c1cc(N/N=C/C(Cl)=C/c2ccccc2)ccc1Cl | inactive |
| C=CCNC(=O)c1ccc2nc(Cc3ccc(OC)cc3)oc2c1 | inactive |
| Cc1ccc(C(=O)N/C(=C\c2ccc(-c3ccccc3[N+](=O)[O-])o2)C(=O)NCCCN(C)C)cc1 | inactive |
| Cc1ccc(C(=O)N/C(=C\c2ccc(-c3ccccc3[N+](=O)[O-])o2)C(=O)NCCN(C)C)cc1 | inactive |
| CN(C)CCNC(=O)/C(=C/c1ccc(-c2ccc(Cl)cc2)o1)NC(=O)c1ccccc1 | inactive |
| CCOc1ccc(-n2c(-c3ccc(OC)cc3)c[n+]3c2CCCCC3)cc1 | inactive |
| CCN(CC)C(=O)CCCOc1ccc(Cl)cc1Cl | inactive |

| Compound | outcome |
| --- | --- |
| Cc1nc2nc(C)c(NS(=O)(=O)c3ccc4c(c3)CCCC4)c(=O)n2[nH]1 | inactive |
| Cc1cccnc1NC(=O)NC(=O)c1ccc(C(C)(C)C)s1 | inactive |
| N#Cc1c(NC(=O)CSc2ncn[nH]2)sc2c1CCCCC2 | inactive |
| N#Cc1c(NC(=O)CSc2ncn[nH]2)sc2c1CCCC2 | inactive |
| Cn1nnnc1Sc1ncnc2scc(-c3cccs3)c12 | inactive |
| Cc1ccc(-c2nc(-c3ccncc3)no2)cc1C | inactive |
| CCN(CC)S(=O)(=O)c1cccc(C(=O)N/N=C(\C)c2ccc(O)cc2O)c1 | inactive |
| O=C(Nc1cccnc1Cl)c1cc(-c2ccco2)on1 | inactive |
| COc1cc(CN2CCC(C(=O)NCCC(C)C)CC2)ccc1OCc1ccccc1 | inactive |
| O=C(Nc1ccc(Cl)cc1)N1CC=CCC1 | inactive |
| O=C(Nc1ccc(Nc2ccncc2)cc1)c1ccc([N+](=O)[O-])cc1 | inactive |
| COc1ccc2oc(=N)c(C(=O)Nc3ccccc3Cl)cc2c1 | inactive |
| CCCCOc1ccc(-c2nnn(C(C)(C)C(=O)OC)n2)cc1 | inactive |
| CC1=C/C(=N\NC(=S)Nc2cccnc2)CC(C)(C)C1 | inactive |
| COc1cccc(/C=N/Nc2ncnc3c2ncn3Cc2ccccc2)c1O | inactive |
| COc1ccc(/C=N/N=C2/SCC(=O)N2Cc2ccccc2)cc1 | inactive |
| N#Cc1ccc(-c2cccnc2)nc1SCC(=O)c1ccccc1 | inactive |
| COc1ccccc1N1CCN(/N=C/c2ccc([N+](=O)[O-])cc2)CC1 | inactive |
| O=C(c1ccc([N+](=O)[O-])s1)N1CCCc2ccccc21 | inactive |
| O=Cc1ccc(N2Cc3ccccc3C2)cc1 | inactive |
